{"source": "PubChem BioAssay (NCI)", "note": "Where “and” joins values, the source holds several entries; their conditions need not be identical. Identical values can stand only once. This is part of a sample that, as a whole, favours compounds with a hit. Of some 83,000 tested, about 20% had one in any assay.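 96-well plates, one dose, 48 hours. Percent growth reported; active if below 10.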 Calls of active or inactive are those of the source."}
{"test_system": "HL-60(TB) leukemia", "experiment": "NCI-60 one-dose screen, 48 h (100 = growth as untreated, 0 = no growth, -100 = all killed)", "conditions": "10 µM unless noted"}
{"smiles": "O=[N+]([O-])c1ccc2[nH]cc(-c3c4ccsc4cc4[nH]c5ccc([N+](=O)[O-])cc5c34)c2c1", "growth": "8.08% (active)"}
{"smiles": "N#Cc1c(-c2ccc(Cl)cc2)nc(NN=Cc2cccc(O)c2)nc1N1CCOCC1", "growth": "66.6% (inactive)"}
{"smiles": "Nc1[nH][nH]c(=O)c1N=Nc1ccccc1", "growth": "98.6% (inactive) and 102% (inactive)"}
{"smiles": "CCCCCCCCCCCCCCCCCCOc1ccccc1CC(=O)NCC[N+]1(C)CCCC1", "growth": "39.7% (inactive)"}
{"smiles": "CCN(CC)CC(C)(C)C(=O)/C=C/c1ccc(Cl)c(Cl)c1", "growth": "-10.2% (active)"}
{"smiles": "COC1=CC(=O)c2nc(Cl)ccc2C1=O", "growth": "-30.1% (active)"}
{"smiles": "CC(=O)Nc1ccc2c(c1)c(NC(C)=O)nn2C(=O)Nc1ccc(Cc2ccccc2)cc1", "growth": "93.1% (inactive)"}
{"smiles": "COc1ccc(Cn2c(NCCCN(C)C)nc(=O)n(Cc3ccc(F)cc3)c2=O)cc1", "growth": "95.7% (inactive)"}
{"smiles": "COc1ccc(/C=C/C(=C/c2c(O)[nH]c3cc(Br)ccc23)N=O)cc1", "growth": "119% (inactive)"}
{"smiles": "CCOC(=O)N1C/C(=C/c2ccc(OC)cc2)C(=O)/C(=C/c2ccc(OC)cc2)C1", "growth": "16.7% (inactive)"}
{"smiles": "Cc1cc2c(c(=O)o1)C(c1ccc(OC(=O)N3CCOCC3)cc1)C(C#N)=C(N)O2", "note": "(stereo not given)", "growth": "104% (inactive)"}
{"smiles": "CC(C)n1cnc2c(Nc3cccc(Cl)c3)nc(N[C@H]3CCCC[C@@H]3N)nc21", "growth": "25.1% (inactive)"}
{"smiles": "C[C@]12C[C@H]1CC[C@]1(C)[C@@H]2CC[C@@]23C[C@H](CC[C@H]21)[C@@](O)(CO)C3", "growth": "103% (inactive)"}
{"smiles": "CC1CCCc2sc3nc(NNC(=O)c4cnccn4)n(-c4ccccc4)c(=O)c3c21", "note": "(stereo not given)", "growth": "-33.4% (active) and -12.4% (active)"}
{"smiles": "COc1ccc(-c2nn(Cc3ccccc3)c3c2-c2oncc2CC3)cc1OC", "growth": "87.7% (inactive)"}
{"smiles": "CC/C(=C(\\c1ccccc1)c1ccc(OCCNC)cc1)c1ccccc1", "growth": "6.56% (active)"}
{"smiles": "CCCCCCCCCCCCCCCC(=O)N1CCN(C)CC1", "growth": "47.3% (inactive)"}
{"smiles": "CCc1ccc(CCCC(=O)O)cc1", "growth": "98.8% (inactive)"}
{"smiles": "O=C(Nc1ccc(Cl)cc1)Nc1ccc(Cl)c(C(F)(F)F)c1", "growth": "-60.8% (active)"}
{"smiles": "O=C(Nc1ncc(Cc2ccc(Cl)c(C(F)(F)F)c2)s1)c1ccc2nnsc2c1", "growth": "42.5% (inactive)"}
{"smiles": "CN(C)CCCn1c2c(c3cc(-c4cccc(S(N)(=O)=O)c4)ccc3c1=O)C(=O)c1ccccc1-2", "growth": "93.2% (inactive)"}
{"smiles": "Cc1cc2c(O)c(-c3cccc(Cl)c3)c3sc(=O)oc3c2cc1C", "growth": "23.2% (inactive)"}
{"smiles": "Cc1ccc(S(=O)(=O)Oc2ccc([N+](=O)[O-])cc2[N+](=O)[O-])cc1", "growth": "47.9% (inactive)"}
{"smiles": "Cc1nn(-c2nc3ccccc3s2)c(C)c1Oc1ccccc1O", "growth": "60.3% (inactive)"}
{"smiles": "Cn1c(I)c(C#C[Si](C)(C)C)c(=O)n(C(=O)c2ccccc2)c1=O", "growth": "-59% (active)"}
{"smiles": "CC(=O)N1N=C(c2ccc(C(F)(F)F)cc2)CC1c1ccc2c(c1)OCO2", "note": "(stereo not given)", "growth": "95.6% (inactive)"}
{"smiles": "O=c1oc2cc(OS(=O)(=O)c3ccccc3)c(Cl)cc2c2c1CCCCCC2", "growth": "87.6% (inactive)"}
{"smiles": "COc1cc(CC#N)c([N+](=O)[O-])cc1OC", "growth": "92.6% (inactive)"}
{"smiles": "Cc1cccc2c1NC(=O)C2(c1ccc(O)cc1)c1ccc(O)cc1", "growth": "83% (inactive)"}
{"smiles": "CCC(=C(c1ccc(OCCN2CCCC2)cc1)c1ccc(OCCN2CCCC2)cc1)c1ccc(Cl)cc1", "growth": "-52.5% (active)"}
{"smiles": "CCN(CC)CCOc1ccc(NC(=O)C(C(C)C)N2C(=O)/C(=C/c3ccc(Br)cc3)SC2=S)cc1", "note": "(stereo not given)", "growth": "27.6% (inactive)"}
{"smiles": "COc1ccc(CN2c3ccccc3Sc3ccccc32)cc1O", "growth": "21.1% (inactive)"}
{"smiles": "O=C(Cn1ccc(=O)[nH]c1=O)c1ccc([N+](=O)[O-])o1", "growth": "87.1% (inactive)"}
{"smiles": "OCC(O)C(O)CC1SCCS1", "note": "(stereo not given)", "growth": "46% (inactive)"}
{"smiles": "O=[N+]([O-])c1cccc(N=C(Nc2cccc([N+](=O)[O-])c2)c2ccccc2)c1", "growth": "102% (inactive)"}
{"smiles": "CC[C@H](CC[C@@H](C)[C@H]1CC[C@H]2[C@@H]3CC=C4C[C@@H](O)CC[C@]4(C)[C@H]3CC[C@]12C)C(C)C", "growth": "125% (inactive) and 100% (inactive)"}
{"smiles": "COc1ccc2c(c1)C(=O)/C(=C/c1cccc(OCC(=O)c3ccccc3)c1)O2", "growth": "-80.5% (active)"}
{"smiles": "CCOC(=O)c1cc(C(=O)c2ccc(OC)c(OC)c2)n2ccc(-c3ccccn3)cc12", "growth": "110% (inactive)"}
{"smiles": "COc1ccc(C2c3cccn3-c3ccccc3N2C(C)=O)cc1", "note": "(stereo not given)", "growth": "-49.9% (active)"}
{"smiles": "C=CCCCOC1[C@H](OCc2ccccc2)C(OCc2ccccc2)C(OC)O[C@@H]1CNC(=O)c1cccc(I)c1", "note": "(stereo not given in full)", "growth": "55.1% (inactive)"}
